Among the data in publication PMC10668032, “Altered binding affinity of SIX1-Q177R correlates with enhanced WNT5A and WNT pathway effector expression in Wilms tumor” are binding signal values, retold here.

The full ranking holds about 33,000 sequences; the median of “e-score” is about -0.053, and the highest 2% start at about 0.38. The sample holds the highest values, similar sequences and a random draw of the others, so the mix is not that of the screen.

This assay has as its target T1, SIX1 homeodomain (reference allele) (human, UniProt Q15475 108-198).
T1 sequence: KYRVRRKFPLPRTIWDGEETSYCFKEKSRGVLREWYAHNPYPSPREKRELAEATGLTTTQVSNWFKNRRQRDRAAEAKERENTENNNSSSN
Kind of assay: universal protein binding microarray; Universal all-10-mer PBM (8x60K, AMADID 030236), 300 nM GST-tagged protein, Alexa Fluor 488 anti-GST; buffer, salt, pH and temperature not stated (as in Berger); high values mean tight binding. The conditions noted are these: protein: ivt; tags: N-terminal GST; dsDNA, one strand shown. In short, it runs like this: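 Homeodomains fused to GST were made by in vitro transcription/translation and measured by anti-GST western blot with a recombinant GST standard curve. At 300 nM final concentration, they were applied in duplicate to universal 'all 10-mer' protein binding microarrays (8×60K format).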
On to GGTTTCGA, for which the binding signal was 0.172 ± 0.0592 E-score.

CAGATCTG: the binding signal was determined as 0.216 ± 0.124 E-score.

Turning to ACAGATAC, the binding signal came to 0.341 ± 0.00624 E-score.

As for CCAGGATA, the binding signal was 0.38 ± 0.00746 E-score.

As for GGATACAA, the binding signal came to 0.354 ± 0.037 E-score.

As to ACTAATAC, the binding signal is 0.225 ± 0.029 E-score.

Consider AATCCCCC, for which the binding signal worked out at 0.261 ± 0.00738 E-score.

In the case of CGACACCG, the binding signal was determined as 0.427 ± 0.0217 E-score.

ACACGGGC: the binding signal came to 0.179 ± 0.0209 E-score.

As to ATATATTG, the binding signal stood at 0.238 ± 0.0753 E-score.

For the sequence GTAGACAC, the binding signal came out at 0.182 ± 0.0638 E-score.

As for CGGGGATC, the binding signal is 0.396 ± 0.0226 E-score.

Turning to CGACACTC, the binding signal amounted to 0.177 ± 0.0347 E-score.

For ATACCCAT, the binding signal was 0.393 ± 0.00746 E-score.

Consider TGATACAA, for which the binding signal was 0.337 ± 0.0251 E-score.

Regarding GATCAGTA, the binding signal stood at 0.347 ± 0.00373 E-score.

As for ATCGGGTA, the binding signal came to 0.337 ± 0.0486 E-score.

As to ATCAGGAA, the binding signal turned out to be 0.165 ± 0.0245 E-score.

As to ACACCTTA, the binding signal amounted to 0.238 ± 0.0937 E-score.

Regarding ACCCGGGT, the binding signal turned out to be 0.377 ± 0.0364 E-score.

With ATAGATGA, the binding signal was 0.287 ± 0.0197 E-score.

For AATATGCC, the binding signal is 0.16 ± 0.0322 E-score.

Turning to CCCATCCC, the binding signal was found to be 0.154 ± 0.0727 E-score.

With ACTAGTAT, the binding signal was 0.249 ± 0.0623 E-score.

In the case of CCATGATC, the binding signal amounted to 0.293 ± 0.0102 E-score.

Turning to TATCGGAA, the binding signal turned out to be 0.368 ± 0.0234 E-score.

ACACCACC: the binding signal was found to be 0.293 ± 0.0475 E-score.

Regarding GATCCTCC, the binding signal was determined as 0.381 ± 0.0158 E-score.

As for GAGGATCA, the binding signal was 0.369 ± 0.0176 E-score.

CGATCACC: the binding signal worked out at 0.34 ± 0.0407 E-score.

On to AACCATCT, for which the binding signal came out at 0.154 ± 0.0503 E-score.

For CCACGATA, the binding signal was 0.324 ± 0.0401 E-score.

For GATCATCC, the binding signal came out at 0.41 ± 0.0124 E-score.

For CGCGTATC, the binding signal came out at 0.424 ± 0.00815 E-score.

In the case of AGCCTATC, the binding signal was determined as 0.192 ± 0.0162 E-score.

In the case of ATCAATCA, the binding signal was 0.221 ± 0.00233 E-score.

In the case of CGGGATAG, the binding signal amounted to 0.268 ± 0.0112 E-score.

In the case of AACGGATC, the binding signal stood at 0.376 ± 0.0111 E-score.

CCGGGATA: the binding signal came to 0.305 ± 0.0131 E-score.

With ACCCCGTA, the binding signal was 0.209 ± 0.0622 E-score.

Consider GTATTGAA, for which the binding signal worked out at 0.213 ± 0.0401 E-score.

On to AAGATCGC, for which the binding signal amounted to 0.211 ± 0.00754 E-score.

Take TGGATCAA: the binding signal was 0.3057 ± 0.00301 E-score.

With AGGATCAT, the binding signal stood at 0.38 ± 0.0194 E-score.

Turning to GTATTCTA, the binding signal turned out to be 0.191 ± 0.00249 E-score.

As to ATCAATAA, the binding signal came to 0.182 ± 0.0114 E-score.

Take ATACTTTA: the binding signal worked out at 0.261 ± 0.0614 E-score.

For the sequence ACCTATAT, the binding signal amounted to 0.195 ± 0.0849 E-score.

For AGCTGATA, the binding signal turned out to be 0.357 ± 0.0301 E-score.

With GATCCCAA, the binding signal is 0.275 ± 0.0231 E-score.

For CTGGGATC, the binding signal stood at 0.297 ± 0.0767 E-score.

For the sequence GCTTATCC, the binding signal was found to be 0.304 ± 0.0229 E-score.

On to TACTGCAA, for which the binding signal was determined as 0.163 ± 0.0382 E-score.

On to CGGTATTC, for which the binding signal came out at 0.319 ± 0.00856 E-score.

For AGTGAGCC, the binding signal was 0.225 ± 0.0456 E-score.

ATCCAACC: the binding signal was 0.173 ± 0.00282 E-score.

On to GGCAATAC, for which the binding signal amounted to 0.181 ± 0.00926 E-score.

As for CACGATAC, the binding signal was 0.438 ± 0.0144 E-score.

For GATCACTA, the binding signal was 0.371 ± 0.0113 E-score.

As to AGGGGTAG, the binding signal came out at 0.214 ± 0.0325 E-score.

With CGCGACAC, the binding signal came to 0.254 ± 0.0327 E-score.

Consider AATATATC, for which the binding signal was found to be 0.343 ± 0.0593 E-score.

For ATCGTAGG, the binding signal is 0.16 ± 0.0377 E-score.

Consider GGTGTCAA, for which the binding signal is 0.45408 ± 0.000177 E-score.

AACGATAG: the binding signal worked out at 0.175 ± 0.0167 E-score.

Regarding AAGGATAT, the binding signal came to 0.365 ± 0.0541 E-score.

Take CGATCCTA: the binding signal worked out at 0.299 ± 0.00788 E-score.

As to CCATCTAC, the binding signal turned out to be 0.161 ± 0.00787 E-score.

As for CCCATCTC, the binding signal turned out to be 0.292 ± 0.0209 E-score.

Take GATATGGC: the binding signal came to 0.418 ± 0.0102 E-score.

In the case of TGGTATAA, the binding signal was found to be 0.287 ± 0.0507 E-score.

For the sequence ATCTGAGA, the binding signal came out at 0.292 ± 0.0452 E-score.

Consider ATCATCCA, for which the binding signal stood at 0.275 ± 0.0117 E-score.

Regarding ATCCCAGG, the binding signal is 0.246 ± 0.0889 E-score.

Regarding ATATCCGG, the binding signal came out at 0.4206 ± 0.00416 E-score.

ATATACTC: the binding signal came out at 0.354 ± 0.0664 E-score.

Take GAACGATA: the binding signal turned out to be 0.383 ± 0.0174 E-score.

For the sequence TCTATACA, the binding signal was 0.243 ± 0.0131 E-score.

With ATCGTCTC, the binding signal was determined as 0.304 ± 0.0389 E-score.

GATCTTAC: the binding signal came to 0.275 ± 0.0138 E-score.

In the case of TATCAATA, the binding signal is 0.407 ± 0.0444 E-score.

For TATTGCGA, the binding signal was 0.232 ± 0.0343 E-score.

CCGGCTCA: the binding signal stood at 0.256 ± 0.0189 E-score.

For the sequence AAAGGGAT, the binding signal was 0.253 ± 0.0943 E-score.

Turning to ACAGTATC, the binding signal is 0.402 ± 0.0345 E-score.

With GATATTAC, the binding signal came to 0.319 ± 0.0605 E-score.

In the case of CATCCCCC, the binding signal came out at 0.199 ± 0.0656 E-score.
